Data on four compounds can be found in PubChem BioAssay (NCATS).

Several values for one entry are separate records, joined by “and”; a condition that tells them apart may be missing. Identical values can stand only once. Results filed as inconclusive are left out. Activity calls are given as the source filed them. Unless noted, the call rests on the fitted dose curve; in most records, active means well fitted curve in the direction sought with a large enough effect; inconclusive means small, poorly fitted or top-dose-only effect, or another doubt; inactive means no such curve, though single readings can be large; an effect the other way counts as inactive or inconclusive.

The nature of experiment [1]: AP1 Signaling Pathway (AID 357; active means well fitted curve in either direction with a large enough effect, not every such curve was filed as active;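 further: ME-180 reporter cells stimulated with EGF at its EC50 level; on the % scale 0 is the no-effect control and ±100 the full control effect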). To be noted: ME-180 AP-1-bla reporter, EGF-induced, beta-lactamase ratio, 5 h. In a few lines: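 Modulation of EGF-driven AP-1 transcription was assessed with a beta-lactamase reporter in ME-180 cells. Compound and EC50 EGF were co-incubated 5 hours at 37 °C before 2.5-hour CCF4 loading at room temperature and dual-emission reading.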

The nature of experiment [2]: NFAT Signaling Pathway (AID 444; active means well fitted curve in either direction with a large enough effect, not every such curve was filed as active;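 further: carbachol stimulus at about its EC50 of 1 µM final; on the % scale 0 is the no-effect control and ±100 the full control effect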). To be noted: Jurkat NFAT-bla M1, carbachol, beta-lactamase ratio, 5 h. Summed up:
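Read-out: CCF4 FRET ratio (460 nm/530 nm) after 1 h RT dye loading, used for %activity and AC50 from titration series. Cells: Jurkat NFAT-β-lactamase/M1 line, treated with compound plus 1 uM carbachol for 5 h, 37 °C.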

Experiment [3] can be described thus: Stat Signaling Pathway (AID 446; active means well fitted curve in either direction with a large enough effect, not every such curve was filed as active;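 further: ME-180 cervical cancer cells given 40 pM IL-6 alongside compound; SIE-controlled beta-lactamase reporter measured as 460/530 nm FRET emission ratio; on the % scale 0 is the no-effect control and ±100 the full control effect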). The conditions noted are these: ME-180 SIE beta-lactamase reporter, IL-6 stimulated, 5 h. In a few lines: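 Screening format detects activators and inhibitors alike: ME-180 SIE-bla cells stimulated at 40 pM IL-6 for 5 hrs with compound, then dual-emission beta-lactamase read at 405 nm excitation.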
Experiment [4] deals with Glucocorticoid receptor (Homo sapiens) (UniProt P04150). The experiment can be described thus: GR-GFP Redistribution (AID 450;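 active means compounds whose dose series gives a full or clear partial fitted curve of increased nuclear translocation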; further: potency means the concentration at half of the fitted maximal effect). The conditions noted are these: U2OS GR-GFP nuclear translocation, laser cytometry, 2 h.
Experiment [5] has the same target. The experiment can be described thus: GR-EFC Redistribution (AID 451; calls by dose curve; further: potency means the concentration at half of the fitted maximal effect). The conditions noted are these: CHO-K1 GR-EFC translocation, beta-gal luminescence, 2 h. Summed up: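 Translocation of GR-ED fusion to nuclear EA restores b-gal, read by luminescence after 1 h room-temperature detection. Engineered CHO-K1 biosensor cells, 1,000/well, exposed 2 h at 37 C to titrations up to 46 uM final.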

The target in experiment [6] is Mitogen-activated protein kinase 10 (Mus musculus) (UniProt Q61831). Kind of experiment: JNK3 AlphaScreen Assay (AID 530; active means well fitted curve in either direction with a large enough effect, not every such curve was filed as active;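 further: kinase came from lysate of stimulated human HepG2 cells; signal reports phosphorylation of biotinylated GST-cJun 1-79 at Ser73 with 10 µM ATP; on the % scale 0 is the no-effect control and ±100 the full control effect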). In a few lines: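 Room-temperature AlphaScreen kinase assay; pre-activated HepG2 lysate as JNK3 source, biotin-GST-cJun(1-79) substrate, 10 uM ATP, compound 15 min preincubation.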
In general terms: Alpha assays give light when donor and acceptor beads are brought close together.

The target in experiment [7] is 3',5'-cyclic-AMP phosphodiesterase 4B (Homo sapiens) (UniProt Q07343). Kind of experiment: qHTS Assay for Inhibitors of PDE-IV (AID 607; active means well fitted activation curve with a large enough effect in the main read-out, with a control signal flat, not every such curve was filed as active; further: % of control where 0% means no effect). In a few lines:
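The readout is membrane depolarisation from a cAMP-sensing CNG channel, detected with a potential dye at ex 535/em 590. Cells were HEK293-derived (endogenous PDE-IV) at 1000 cells/well, titrated up to 22.9 uM final.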

For experiment [8], the target named is Guanine nucleotide-binding protein G(i) subunit alpha-1 (Homo sapiens) (UniProt P63096). The experiment can be described thus: qHTS Assay for Inhibitors of RGS12 GoLoco Motif Activity (Green Fluorophore) (AID 879).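 Further: 0% = labeled peptide with Gαi1 and full inhibition = labeled peptide alone without protein; negative values mean loss of peptide binding seen as reduced polarization.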 In a few lines:
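Fluorescence polarization assay: 50 nM Gαi1 with 10 nM FITC-labeled RGS12 GoLoco peptide in 10 mM Tris pH 7.5, 150 mM NaCl, 0.1 mM GDP, 0.05% NP40, 10 min at room temperature with compound.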
In general terms: Quantitative high-throughput screening tests each substance at several concentrations.

Experiment [9] in a line: Confirmation and Secondary Assay for Modulators of Hemoglobin Beta Chain Splicing at IVS2 654 locus (AID 910).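 Further: HeLa cells stably carrying EGFP split by mutant beta-globin IVS2-654 intron; per-well total GFP intensity by laser scanning cytometry after 2-day treatment; % of control where 0% means no effect.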 Summed up: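 Readout: per-well total peak green fluorescence (488 nm ex, 500–520 nm em) from objects 5–250 µm, reflecting correct splicing of an EGFP-654 reporter. Compounds were applied for 2 days at 37 °C to overnight-plated HeLa EGFP-654 cells; controls were DMSO and 500 nM IVS2-654 PNA.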

Experiment [10] in a line: qHTS Assay for Identification of Small Molecule Agonists for Thrombopoietin (TPO) Signaling Pathway (AID 917). Further: on the % scale 0 is the no-effect control and ±100 the full control effect. In a few lines: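 Reporter: GpIIb promoter–luciferase in murine Ba/F3 expressing human TPO receptor. Pre-starved of IL-3 overnight; compounds with 26 pM TPO, 24 hrs, 37 C/5% CO2; luminescence read.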
The nature of experiment [11]: Confirmation and Secondary Assay for Modulators of Hemoglobin Beta Chain Splicing at IVS2 705 locus (AID 930).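 Further: HeLa cells stably expressing the EGFP-705 splicing reporter; GFP fluorescence per well restored by corrected splicing of the IVS2-705 intron in EGFP; % of control where 0% means no effect.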 Summed up:
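Splice-correction reporter: EGFP cDNA split by beta-globin intron 2 bearing the 705 mutation, stably in HeLa. Compound incubation 2 days, 37C; fluorescent objects 5-250 µm summed per well.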

The target of experiment [12] is Pyruvate kinase (Leishmania mexicana) (UniProt Q27686). The experiment can be described thus: qHTS Validation Assay for Inhibitors of Leishmania Mexicana Pyruvate Kinase (AID 945).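 Further: 0% = DMSO only neutral control wells.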 Summed up: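 The enzyme is a highly purified E451W mutant of LmPYK used at 0.2 nM. It converts 0.5 mM PEP and 0.1 mM ADP over 1 h at room temperature; product ATP is quantified by luciferase luminescence relative to DMSO controls.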

Experiment [13] deals with Pyruvate kinase PKM (Homo sapiens) (UniProt P14618). Kind of experiment: qHTS Assay for Activators of Human Muscle Pyruvate Kinase (AID 954; active means well fitted curve in the direction sought with a large enough effect, not every such curve was filed as active;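 further: 0% = uninhibited enzyme and -100% = no enzyme or full thiadiazolimine inhibition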). In a few lines:
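Reaction: 0.1 nM purified PKM2 with 0.5 mM phosphoenolpyruvate and 0.1 mM ADP, room temperature, 1 h. Readout: luciferase-based ATP luminescence after stop reagent. Activators judged against a 0.3 nM enzyme column.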

Experiment [14] concerns the target alpha-glucosidase (Oryza sativa, rice) (UniProt Q653V4). The experiment can be described thus: Counterscreen for Glucocerebrosidase Inhibitors: qHTS Assay for Rice alpha-Glucosidase at pH 5.0 (AID 997).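 Further: 0% = full activity with enzyme and -100% = basal without enzyme.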 In a few lines: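 Rice alpha-glucosidase (4 nM final) with 400 uM 4-methylumbelliferyl-alpha-D-glucopyranoside in citrate buffer pH 5.0, 20 min at room temperature, stopped at pH 10; fluorescence 365/440 nm, compounds 0.7 nM–77 uM, AC50 from Hill fits.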
(In general: A counterscreen serves to expose hits that act by an unwanted route or on another target.)

A short description of experiment [15]: qHTS Assay for Lipid Storage Modulators (AID 1519; calls by dose curve). To be noted: Drosophila S3 cells, BODIPY lipid droplet/cell ratio, laser cytometry, cells loaded with oleic acid. Summed up:
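Cells seeded at 5,000 per well were treated with compounds over a concentration series and loaded with oleic acid (400 uM, as added). Lipid droplet fluorescence (488 nm excitation, 500-530 nm channel) was read by laser-scanning cytometry and normalized to 20 uM Triacsin C.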

Experiment [16] deals with Ubiquitin carboxyl-terminal hydrolase 1 (Homo sapiens) (UniProt O94782). The experiment can be described thus: Inhibitors of USP1/UAF1: Pilot qHTS (AID 504865).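 Further: rhodamine fluorescence freed from ubiquitin-rhodamine substrate followed over time; top concentration of the series differs between compounds; on the % scale 0 is the no-effect control and ±100 the full control effect; nearly all actives have a fitted effect of over 35% in size.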 In a few lines: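 Deubiquitinase activity followed as kinetic rhodamine fluorescence release from 150 nM Ub-Rho. 1 nM USP1/UAF1 with compound, after 15 min room-temperature preincubation, in HEPES pH 7.8 buffer containing TCEP, EDTA, BSA and Tween-20.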

Experiment [17] addresses DNA dC->dU-editing enzyme APOBEC-3G (Homo sapiens) (UniProt Q9HC16). The experiment can be described thus: qHTS for inhibitors of Vif-A3G interactions: Validation (AID 588379). Further: 0% is about no effect. In a few lines:
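HeLa cells stably expressing Vif and A3G-eYFP, 700 cells/well, incubated overnight at 37 deg C, then exposed to compound overnight at 37 deg C. Inhibition of Vif-mediated degradation read as increased yellow fluorescence (Ex 488/Em 500-530) by laser-scanning cytometry.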

Experiment [18] deals with Zika virus NS2B-NS3 protease. The experiment can be described thus: Primary screen GU AMC qHTS for Zika virus inhibitors (AID 1347154).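 Further: 0% = no-inhibitor control and -100% = no-enzyme control; nearly all actives have a fitted effect of over 70% in size.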 Summed up:
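Fluorogenic AMC-substrate cleavage by noncovalent NS2B-NS3 protease complex (25 nM, pH 8.0 Tris buffer with Tween 20) followed for 15 minutes at room temperature (~20% conversion). Percent inhibition from ex340/em450 signal change, fitted by 4-parameter Hill equation.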

Experiment [19] in a line: qHTS for Inhibitors of the vitamin D receptor (VDR): Hit Validation using a Texas Red Assay (AID 602201). Further: potency means the concentration at half of the fitted maximal effect. To be noted: VDR coregulator binding, Texas Red fluorescence polarization; agonist-bound VDR ligand-binding domain. Summed up: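 After a 2-hour room-temperature incubation, polarization of Texas-Red emission was read (Ex 595 nm/Em 615 nm). Final mix contained 7 nM Texas Red, 1.5 uM VDR-LBD and LG19078.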

Experiment [20] can be described thus: Primary qHTS for small molecule stabilizers of the endoplasmic reticulum resident proteome: Secreted ER Calcium Modulated Protein (SERCaMP) assay (AID 1508630). Further: on the % scale 0 is the no-effect control and ±100 the full control effect. In a few lines: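 GLuc-SERCaMP-expressing SH-SY5Y cells, pretreated 16 h with compound, are challenged with thapsigargin to empty ER calcium stores; after 4 h, coelenterazine is added directly to the medium and luminescence is imaged.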

In experiment [21] the target is Cytochrome P450 3A4 (Homo sapiens) (UniProt P08684). Kind of experiment: qHTS Assay for Activators of Cytochrome P450 3A4 (AID 885). Further: nearly all actives have a fitted effect of over 65% in size. In a few lines:
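Steps: enzyme/substrate mix dispensed; compound added, 10 min RT; NADPH regeneration solution added, 60 min RT; luciferin detection buffer stops reaction; 20 min later luminescence measured.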

3',5'-cyclic-AMP phosphodiesterase 4B (Homo sapiens), sequence (Q07343 whole entry, looked up): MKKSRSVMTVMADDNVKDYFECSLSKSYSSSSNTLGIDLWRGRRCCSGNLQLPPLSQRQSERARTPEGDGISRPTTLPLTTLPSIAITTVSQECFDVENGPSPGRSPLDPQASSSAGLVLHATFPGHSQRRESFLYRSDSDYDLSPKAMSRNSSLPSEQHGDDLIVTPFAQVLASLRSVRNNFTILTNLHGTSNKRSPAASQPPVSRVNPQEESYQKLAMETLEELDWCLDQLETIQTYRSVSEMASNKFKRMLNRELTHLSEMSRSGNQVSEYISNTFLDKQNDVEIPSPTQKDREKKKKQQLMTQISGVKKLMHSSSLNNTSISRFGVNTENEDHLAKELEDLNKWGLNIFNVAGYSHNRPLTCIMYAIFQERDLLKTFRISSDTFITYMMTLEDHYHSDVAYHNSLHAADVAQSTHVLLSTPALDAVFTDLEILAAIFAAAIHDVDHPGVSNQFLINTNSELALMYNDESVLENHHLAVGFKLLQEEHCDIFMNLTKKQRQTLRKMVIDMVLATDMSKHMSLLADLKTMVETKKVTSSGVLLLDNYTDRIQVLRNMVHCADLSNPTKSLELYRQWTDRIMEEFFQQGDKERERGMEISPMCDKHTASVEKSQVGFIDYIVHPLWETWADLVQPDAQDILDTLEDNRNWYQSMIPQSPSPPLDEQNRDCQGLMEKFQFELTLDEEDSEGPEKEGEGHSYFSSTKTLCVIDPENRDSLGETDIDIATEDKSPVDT
Glucocorticoid receptor (Homo sapiens), sequence (P04150 whole entry, looked up, the tested form may be a part): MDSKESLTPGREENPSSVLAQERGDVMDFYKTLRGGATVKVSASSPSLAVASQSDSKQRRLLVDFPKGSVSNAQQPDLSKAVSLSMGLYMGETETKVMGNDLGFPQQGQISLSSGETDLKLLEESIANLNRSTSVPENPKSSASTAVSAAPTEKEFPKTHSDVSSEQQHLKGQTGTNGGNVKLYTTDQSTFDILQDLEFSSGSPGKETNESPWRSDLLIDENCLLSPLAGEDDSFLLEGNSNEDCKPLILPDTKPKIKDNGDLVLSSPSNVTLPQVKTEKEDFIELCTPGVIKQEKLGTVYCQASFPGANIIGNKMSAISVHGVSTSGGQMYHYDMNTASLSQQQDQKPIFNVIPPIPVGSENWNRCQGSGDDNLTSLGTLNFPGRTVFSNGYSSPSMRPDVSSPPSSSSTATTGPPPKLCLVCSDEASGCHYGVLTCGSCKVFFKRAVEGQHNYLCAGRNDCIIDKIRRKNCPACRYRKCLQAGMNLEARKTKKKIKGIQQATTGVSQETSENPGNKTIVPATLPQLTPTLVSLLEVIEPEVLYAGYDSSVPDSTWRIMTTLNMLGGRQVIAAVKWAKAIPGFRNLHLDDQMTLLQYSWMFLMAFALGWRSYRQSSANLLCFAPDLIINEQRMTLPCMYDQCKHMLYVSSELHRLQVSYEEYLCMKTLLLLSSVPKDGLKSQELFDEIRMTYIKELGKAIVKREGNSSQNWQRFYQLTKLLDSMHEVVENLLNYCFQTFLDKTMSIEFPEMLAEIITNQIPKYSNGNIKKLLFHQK
DNA dC->dU-editing enzyme APOBEC-3G (Homo sapiens), sequence (Q9HC16 whole entry, looked up): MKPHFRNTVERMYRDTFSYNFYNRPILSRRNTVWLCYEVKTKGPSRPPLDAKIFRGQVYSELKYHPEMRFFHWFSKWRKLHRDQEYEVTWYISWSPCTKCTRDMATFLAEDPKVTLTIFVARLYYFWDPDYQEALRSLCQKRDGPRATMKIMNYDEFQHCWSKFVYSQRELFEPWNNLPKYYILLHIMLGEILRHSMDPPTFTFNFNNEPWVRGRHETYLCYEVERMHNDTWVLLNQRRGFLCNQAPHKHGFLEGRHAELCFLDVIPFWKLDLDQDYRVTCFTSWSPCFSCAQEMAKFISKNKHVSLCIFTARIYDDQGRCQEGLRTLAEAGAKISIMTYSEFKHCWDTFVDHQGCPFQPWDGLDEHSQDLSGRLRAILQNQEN
Pyruvate kinase (Leishmania mexicana), sequence (Q27686 2-499 E452W): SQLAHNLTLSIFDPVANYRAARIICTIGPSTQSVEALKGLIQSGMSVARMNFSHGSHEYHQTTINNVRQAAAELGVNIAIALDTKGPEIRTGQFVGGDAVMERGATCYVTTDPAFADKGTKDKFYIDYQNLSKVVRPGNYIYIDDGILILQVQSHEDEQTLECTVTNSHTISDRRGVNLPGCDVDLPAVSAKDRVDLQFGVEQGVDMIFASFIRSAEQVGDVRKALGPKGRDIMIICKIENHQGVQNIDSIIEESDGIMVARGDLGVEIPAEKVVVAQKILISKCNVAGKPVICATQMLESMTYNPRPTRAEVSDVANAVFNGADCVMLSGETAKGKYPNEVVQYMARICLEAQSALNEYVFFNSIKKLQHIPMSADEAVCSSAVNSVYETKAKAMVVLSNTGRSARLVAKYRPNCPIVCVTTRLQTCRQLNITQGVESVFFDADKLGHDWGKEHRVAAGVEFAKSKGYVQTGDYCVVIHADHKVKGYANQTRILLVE
Cytochrome P450 3A4 (Homo sapiens), sequence (P08684 whole entry, looked up): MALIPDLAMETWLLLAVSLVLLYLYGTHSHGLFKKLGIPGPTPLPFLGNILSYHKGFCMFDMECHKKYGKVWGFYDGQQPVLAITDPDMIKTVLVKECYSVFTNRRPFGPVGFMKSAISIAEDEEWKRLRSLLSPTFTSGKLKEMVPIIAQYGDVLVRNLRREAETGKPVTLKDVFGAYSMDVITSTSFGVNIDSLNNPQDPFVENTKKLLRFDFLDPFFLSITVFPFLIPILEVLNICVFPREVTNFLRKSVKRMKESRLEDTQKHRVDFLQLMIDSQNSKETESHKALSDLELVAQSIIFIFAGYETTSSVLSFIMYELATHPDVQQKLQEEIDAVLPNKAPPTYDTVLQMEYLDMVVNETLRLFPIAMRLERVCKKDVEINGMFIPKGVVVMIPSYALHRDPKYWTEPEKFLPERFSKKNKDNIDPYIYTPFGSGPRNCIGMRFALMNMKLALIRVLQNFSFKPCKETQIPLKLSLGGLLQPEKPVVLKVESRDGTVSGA
Pyruvate kinase PKM (Homo sapiens), sequence (P14618 whole entry, looked up): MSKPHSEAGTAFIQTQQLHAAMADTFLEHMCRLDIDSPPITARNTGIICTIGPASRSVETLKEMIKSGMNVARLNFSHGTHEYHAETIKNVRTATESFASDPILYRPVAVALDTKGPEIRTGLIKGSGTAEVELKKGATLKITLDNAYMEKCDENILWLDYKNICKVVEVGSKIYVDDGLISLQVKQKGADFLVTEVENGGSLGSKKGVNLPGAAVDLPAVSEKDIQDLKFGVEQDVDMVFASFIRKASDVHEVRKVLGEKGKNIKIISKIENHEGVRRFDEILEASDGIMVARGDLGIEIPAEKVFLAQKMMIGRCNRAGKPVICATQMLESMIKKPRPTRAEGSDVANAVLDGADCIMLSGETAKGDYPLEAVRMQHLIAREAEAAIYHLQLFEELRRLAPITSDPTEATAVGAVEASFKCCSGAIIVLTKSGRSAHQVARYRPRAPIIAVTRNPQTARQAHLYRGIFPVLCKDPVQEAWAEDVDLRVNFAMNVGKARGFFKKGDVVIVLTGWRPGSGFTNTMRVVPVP
Guanine nucleotide-binding protein G(i) subunit alpha-1 (Homo sapiens), sequence (P63096 whole entry, looked up): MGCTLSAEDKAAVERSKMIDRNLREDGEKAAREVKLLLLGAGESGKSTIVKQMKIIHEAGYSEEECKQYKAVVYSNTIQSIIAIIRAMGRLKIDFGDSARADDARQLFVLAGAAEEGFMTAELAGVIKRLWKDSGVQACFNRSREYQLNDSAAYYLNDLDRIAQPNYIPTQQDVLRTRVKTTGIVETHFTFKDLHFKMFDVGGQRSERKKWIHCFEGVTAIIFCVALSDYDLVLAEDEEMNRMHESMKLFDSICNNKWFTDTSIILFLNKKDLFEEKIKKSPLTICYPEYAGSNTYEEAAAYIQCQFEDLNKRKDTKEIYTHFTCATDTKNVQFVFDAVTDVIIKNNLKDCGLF
Ubiquitin carboxyl-terminal hydrolase 1 (Homo sapiens), sequence (O94782 whole entry, looked up): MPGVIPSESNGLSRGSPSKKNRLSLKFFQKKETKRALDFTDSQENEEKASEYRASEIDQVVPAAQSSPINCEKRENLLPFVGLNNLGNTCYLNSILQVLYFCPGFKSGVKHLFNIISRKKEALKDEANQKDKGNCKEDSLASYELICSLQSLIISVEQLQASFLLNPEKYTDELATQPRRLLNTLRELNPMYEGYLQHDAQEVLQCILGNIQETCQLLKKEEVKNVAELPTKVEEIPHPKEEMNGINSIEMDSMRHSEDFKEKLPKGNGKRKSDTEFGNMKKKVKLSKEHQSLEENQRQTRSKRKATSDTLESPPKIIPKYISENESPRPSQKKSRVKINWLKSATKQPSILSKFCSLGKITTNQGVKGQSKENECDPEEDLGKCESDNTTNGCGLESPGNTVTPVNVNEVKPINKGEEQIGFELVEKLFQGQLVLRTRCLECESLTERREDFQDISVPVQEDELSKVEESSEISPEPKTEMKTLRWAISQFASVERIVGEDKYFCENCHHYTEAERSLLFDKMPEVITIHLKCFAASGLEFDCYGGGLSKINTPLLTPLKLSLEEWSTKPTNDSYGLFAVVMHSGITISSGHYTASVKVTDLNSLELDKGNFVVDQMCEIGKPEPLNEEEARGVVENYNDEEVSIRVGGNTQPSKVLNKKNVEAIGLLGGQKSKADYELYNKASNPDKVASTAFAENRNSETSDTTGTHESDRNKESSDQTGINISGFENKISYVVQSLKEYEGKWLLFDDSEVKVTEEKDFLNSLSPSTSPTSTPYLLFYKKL

As to `CC(C)(C)NC[C@H](O)c1ccc(O)c(CO)c1`, the activity change, negative = inhibition was -9.06% (inactive) in experiment [1] (at 17.2 µM (top of the series)); -4.2% (inactive) and -6.86% (inactive) in experiment [1] (at 38 µM (top of the series)); -10.8% (inactive) in experiment [2] (at 17.2 µM (top of the series)); 0.545% (inactive) and 8.74% (inactive) in [2] (at 38 µM (top of the series)); -2.46% (inactive) in experiment [15] (at 25.7 µM (top of the series)); 3.61% (inactive) in experiment [15] (at 57.5 µM (top of the series)). Besides, the activity, negative = inhibition in [3] (at 17.2 µM (top of the series)) is 16.1% (inactive); in [3] (at 38 µM (top of the series)) it was -5.91% (inactive) and -0.604% (inactive). The Potency in experiment [4] was > 46 µM (inactive) and > 20.6 µM (inactive); in experiment [5] it was > 46 µM (inactive) and > 20.6 µM (inactive). Moreover, the Potency result in experiment [6], in [7], in experiment [10], in [12], in experiment [16] and in experiment [17] was “inactive” throughout. In addition, the Potency result in experiment [18] is “inactive”. Further, the result in [8], in [9], in experiment [11], in experiment [13] and in experiment [14] was inactive. In addition, the max response in [15] (measured here: cell count channel max response) was -16.6%; in experiment [15] (measured here: lipid channel max response), -19.3% and -13%.
`O=C1c2ccccc2CCC1CNCCc1ccc(O)cc1` (centres undefined): the Potency in [19] is 28.2 µM (active). Besides, the Potency result in experiment [18] and in experiment [20] was “inactive” throughout.
Consider `COc1ccccc1N1CCN(CCn2c(=O)[nH]c3c([nH]c4ccccc43)c2=O)CC1`, for which the Potency in experiment [4] and in experiment [5] was > 46 µM (inactive) throughout. Besides, the Potency entry in experiment [7], in experiment [21], in experiment [17], in experiment [18] and in [20] was “inactive” throughout.
In the case of `CCN(CC)C[C@@H]1CCCCN1CC(=O)N1c2ccccc2C(=O)Nc2cccnc21`, the Potency result in experiment [7], in [21], in experiment [17], in experiment [18] and in experiment [20] was “inactive” throughout.
